Assay [1] addresses Lysosomal acid glucosylceramidase (Homo sapiens) (UniProt P04062). Briefly: Glucocerebrosidase-p2 (AID 348; in the data active = potency below about 10 µM; also: potency is read from the fitted curve at half-maximal effect). The note with it: purified GBA, blue fluorogenic substrate, 40 min. In outline:
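Compounds titrated from 0.6 nM upwards against 0.2 nM enzyme in pH 5.9 citric acid/KH2PO4, taurocholate, tween-20; blue fluorogenic substrate 80 uM, 40 min room temperature, stopped and read Ex 365/Em 440 for AC50.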

Assay [2] in a line: AP1 Signaling Pathway (AID 357).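 Also: ME-180 reporter cells stimulated with EGF at its EC50 level; % is scaled to controls: 0 for no effect and ±100 for the full control effect.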 The following applies: ME-180 AP-1-bla reporter, EGF-induced, beta-lactamase ratio, 5 h; at 7.69 µM (top of the series) unless noted. In outline:
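Cells are seeded overnight, exposed to compound titrations and an EC50 level of EGF for 5 hours at 37 °C, then loaded with CCF4 dye for 2.5 hours. Beta-lactamase activity under the AP-1 element is read as a blue/green ratio.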

Assay [3] concerns the target Cytochrome P450 1A2 (Homo sapiens) (UniProt P05177). Briefly: p450-cyp1a2 (AID 410; calls by dose curve; also: potency is read from the fitted curve at half-maximal effect;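 as to activity change, negative = inhibition: -100% = full effect of reference inhibitor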). The note with it: recombinant CYP1A2, luciferin-ME demethylation, luminescence; series mostly up to 57 µM. A digest of the protocol: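 Human CYP1A2 (20nM) demethylated Luciferin-ME at its Km (100uM) in 100mM KPO4. After 10 min compound preincubation, NADPH regeneration ran the reaction 60 min at room temperature. Luciferin was read by luminescence, normalized to 57 uM furafylline.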

Assay [4] in a line: NFAT Signaling Pathway (AID 444).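 Also: carbachol stimulus at about its EC50 of 1 µM final; % is scaled to controls: 0 for no effect and ±100 for the full control effect.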 The note with it: Jurkat NFAT-bla M1, carbachol, beta-lactamase ratio, 5 h; at 7.69 µM (top of the series) unless noted. In outline:
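Jurkat cells with NFAT-driven β-lactamase reporter and co-expressed M1 receptor, stimulated with carbachol (final 1 uM, ~EC50), compound titration, 5 h at 37 °C. CCF4 loaded 1 h at RT; 460/530 nm ratio gave %activity and AC50.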

A short description of assay [5]: Stat Signaling Pathway (AID 446).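 Also: ME-180 cervical cancer cells given 40 pM IL-6 alongside compound; SIE-controlled beta-lactamase reporter measured as 460/530 nm FRET emission ratio; % is scaled to controls: 0 for no effect and ±100 for the full control effect.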 The following applies: ME-180 SIE beta-lactamase reporter, IL-6 stimulated, 5 h; at 7.69 µM (top of the series) unless noted. A digest of the protocol: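 Screening format detects activators and inhibitors alike: ME-180 SIE-bla cells stimulated at 40 pM IL-6 for 5 hrs with compound, then dual-emission beta-lactamase read at 405 nm excitation.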

In assay [6] the target is Glucocorticoid receptor (Homo sapiens) (UniProt P04150). Briefly: GR-GFP Redistribution (AID 450;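 active = compounds whose dose series gives a full or clear partial fitted curve of increased nuclear translocation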; also: potency is read from the fitted curve at half-maximal effect). The following applies: U2OS GR-GFP nuclear translocation, laser cytometry, 2 h.
Assay [7] shares this target. Kind of assay: GR-EFC Redistribution (AID 451; calls by dose curve; also: potency is read from the fitted curve at half-maximal effect). The note with it: CHO-K1 GR-EFC translocation, beta-gal luminescence, 2 h. A digest of the protocol:
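CHO-K1 cells expressing nuclear EA and GR-ED fragments of b-gal; compounds titrated up to 46 uM final, 2 h at 37 C. GR nuclear translocation read as complemented b-gal luminescence after 1 h RT detection.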

Assay [8] deals with Mitogen-activated protein kinase 10 (Mus musculus) (UniProt Q61831). Kind of assay: JNK3 AlphaScreen Assay (AID 530).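 Also: kinase came from lysate of stimulated human HepG2 cells; signal reports phosphorylation of biotinylated GST-cJun 1-79 at Ser73 with 10 µM ATP; % is scaled to controls: 0 for no effect and ±100 for the full control effect.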 The note with it: JNK3 lysate, c-Jun phosphorylation; series mostly up to 57.1 µM. A digest of the protocol: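 qHTS format: compounds tested as titrations against IL-1beta/TNF-alpha-activated HepG2 lysate JNK3 with biotin-GST-cJun substrate and 10 uM ATP at room temperature. Loss of anti-phospho-cJun AlphaScreen signal indicates inhibition.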

Assay [9] has as its target 3',5'-cyclic-AMP phosphodiesterase 4B (Homo sapiens) (UniProt Q07343). Kind of assay: qHTS Assay for Inhibitors of PDE-IV (AID 607; active = well fitted activation curve with a large enough effect in the main read-out, with a control signal flat, not every such curve was filed as active; also: % of control where 0% means no effect). The note with it: HEK293 ACTOne CNG channel cells, membrane potential fluorescence; series mostly up to 22.9 µM. In outline: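 The readout is membrane depolarisation from a cAMP-sensing CNG channel, detected with a potential dye at ex 535/em 590. Cells were HEK293-derived (endogenous PDE-IV) at 1000 cells/well, titrated up to 22.9 uM final.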
A general note: In qHTS, concentration-response curves come from the screen itself.

In assay [10] the target is Cytochrome P450 3A4 (Homo sapiens) (UniProt P08684). Briefly: qHTS Assay for Inhibitors and Substrates of Cytochrome P450 3A4 (AID 884; active = well fitted curve in the direction sought with a large enough effect; an effect the other way counts as inactive or inconclusive; also: nearly all actives have a fitted effect of over 50% in size; also: potency is read from the fitted curve at half-maximal effect). The following applies: recombinant CYP3A4, Luciferin-PPXE luminescence; series mostly up to 57.1 µM. In outline: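 20 nM human CYP3A4 with 25 uM Luciferin-PPXE (at KM) in 200 mM KPO4, preincubated 10 min with compound; NADPH regeneration started a 60 min RT reaction. Luciferin detected by luminescence, normalized to 57 uM ketoconazole as full inhibition.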

Assay [11] shares this target. Briefly: qHTS Assay for Activators of Cytochrome P450 3A4 (AID 885; active = well fitted curve in the direction sought with a large enough effect; an effect the other way counts as inactive or inconclusive; also: nearly all actives have a fitted effect of over 65% in size). The following applies: recombinant CYP3A4, Luciferin-PPXE luminescence, 60 min; series mostly up to 57.1 µM. In outline:
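Steps: enzyme/substrate mix dispensed; compound added, 10 min RT; NADPH regeneration solution added, 60 min RT; luciferin detection buffer stops reaction; 20 min later luminescence measured.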

Assay [12] in a line: Confirmation and Secondary Assay for Modulators of Hemoglobin Beta Chain Splicing at IVS2 654 locus (AID 910; active = well fitted curve in the direction sought with a large enough effect; an effect the other way counts as inactive or inconclusive;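 also: HeLa cells stably carrying EGFP split by mutant beta-globin IVS2-654 intron; % of control where 0% means no effect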). The note with it: HeLa EGFP-654 splicing reporter, GFP fluorescence, 48 h; series mostly up to 38.3 µM. A digest of the protocol:
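HeLa cells stably expressing EGFP interrupted by β-globin IVS2-654 intron, seeded overnight in Opti-MEM/2% FCS, then treated 2 days at 37 °C. Restored splicing read as total peak GFP intensity per well by laser scanning cytometry (488 nm excitation, 500–520 nm emission); 500 nM antisense PNA as control.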

The nature of assay [13]: Confirmation and Secondary Assay for Modulators of Hemoglobin Beta Chain Splicing at IVS2 705 locus (AID 930; active = well fitted curve in the direction sought with a large enough effect; an effect the other way counts as inactive or inconclusive;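 also: HeLa cells stably expressing the EGFP-705 splicing reporter; GFP fluorescence per well restored by corrected splicing of the IVS2-705 intron in EGFP; % of control where 0% means no effect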). The note with it: HeLa EGFP-705 splicing reporter, GFP fluorescence, 48 h; series mostly up to 38.3 µM. A digest of the protocol:
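First, HeLa EGFP-705 cells are seeded at 500/well in Optimem with 2% FCS and left overnight. Next, compound or DMSO is added for 2 days. Finally wells are laser-scanned and total peak GFP intensity scored.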

Assay [14] can be described thus: qHTS Assay for Lipid Storage Modulators (AID 1519; calls by dose curve). The following applies: Drosophila S3 cells, BODIPY lipid droplet/cell ratio, laser cytometry, cells loaded with oleic acid; for activity change, negative = inhibition: at 57.5 µM (top of the series). In outline:
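Cells seeded at 5,000 per well were treated with compounds over a concentration series and loaded with oleic acid (400 uM, as added). Lipid droplet fluorescence (488 nm excitation, 500-530 nm channel) was read by laser-scanning cytometry and normalized to 20 uM Triacsin C.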

In assay [15] the target is Ubiquitin carboxyl-terminal hydrolase 1 (Homo sapiens) (UniProt O94782). Briefly: Inhibitors of USP1/UAF1: Pilot qHTS (AID 504865; active = well fitted curve in the direction sought with a large enough effect; an effect the other way counts as inactive or inconclusive;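 also: rhodamine fluorescence freed from ubiquitin-rhodamine substrate followed over time; top concentration of the series differs between compounds; % is scaled to controls: 0 for no effect and ±100 for the full control effect; nearly all actives have a fitted effect of over 35% in size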). The note with it: purified USP1/UAF1, Ub-rhodamine cleavage fluorescence; series mostly up to 54.9 µM. In outline: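 In 50mM HEPES pH 7.8 containing 0.5mM EDTA, 1mM TCEP, 0.1 mg/ml BSA and 0.01% Tween-20, 1nM USP1/UAF1 is exposed to compound for 15 min, then Ub-Rho (150nM final) is added and fluorescence is read over time.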

For assay [16], the target named is Cytochrome P450 2C19 (Homo sapiens) (UniProt P33261). Kind of assay: qHTS Assay for Inhibitors and Substrates of Cytochrome P450 2C19 (AID 899; active = well fitted curve in the direction sought with a large enough effect; an effect the other way counts as inactive or inconclusive; also: potency is read from the fitted curve at half-maximal effect; nearly all actives have a fitted effect of over 60% in size). The note with it: recombinant CYP2C19, luciferin-H EGE luminescence; series mostly up to 57.1 µM. A digest of the protocol: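 Luminescent read-out of luciferin formed from Luciferin-H EGE (10uM, equal to KM). Enzyme 5nM in 50mM KPO4; compound added, 10 min at 37C, then NADPH regenerating system for 60 min at 37C. Full inhibition defined by 57uM ketoconazole.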

The mark [17] stands for this setting: measured here: cell count channel max response.
Setting [18] is: measured here: lipid channel max response.

Where “and” joins values, the source holds several entries; their conditions need not be identical. Equal values may be shown once. Results filed as inconclusive are left out. Calls of active or inactive are those of the source. Unless noted, calls follow the shape of the dose curve; as a rule, active = well fitted curve in either direction with a large enough effect (not every such curve was filed as active); inconclusive = small, poorly fitted or top-dose-only effect, or another doubt; inactive = flat fitted curve, though single readings scatter. Some results are limits rather than exact numbers.

Sequence of 3',5'-cyclic-AMP phosphodiesterase 4B (Homo sapiens) (Q07343 whole entry, looked up): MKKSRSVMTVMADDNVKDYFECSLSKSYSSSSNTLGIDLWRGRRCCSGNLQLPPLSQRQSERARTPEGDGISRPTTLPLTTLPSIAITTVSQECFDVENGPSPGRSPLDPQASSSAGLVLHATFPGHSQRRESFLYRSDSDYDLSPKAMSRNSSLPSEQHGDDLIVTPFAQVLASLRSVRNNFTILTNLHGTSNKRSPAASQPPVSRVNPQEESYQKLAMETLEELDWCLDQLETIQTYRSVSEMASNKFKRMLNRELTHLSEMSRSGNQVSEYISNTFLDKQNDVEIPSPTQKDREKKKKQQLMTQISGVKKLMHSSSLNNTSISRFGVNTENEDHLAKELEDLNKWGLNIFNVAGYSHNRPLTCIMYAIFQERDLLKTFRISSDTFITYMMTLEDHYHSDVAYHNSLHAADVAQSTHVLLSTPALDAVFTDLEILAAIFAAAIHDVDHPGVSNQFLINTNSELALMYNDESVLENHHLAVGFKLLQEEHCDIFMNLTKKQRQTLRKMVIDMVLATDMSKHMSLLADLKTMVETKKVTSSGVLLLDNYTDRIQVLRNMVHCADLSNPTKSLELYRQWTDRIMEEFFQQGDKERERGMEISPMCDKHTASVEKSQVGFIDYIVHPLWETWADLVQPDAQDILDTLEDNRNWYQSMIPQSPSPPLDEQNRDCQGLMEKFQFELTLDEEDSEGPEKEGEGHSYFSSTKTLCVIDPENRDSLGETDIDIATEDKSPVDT
Sequence of Cytochrome P450 1A2 (Homo sapiens) (P05177 whole entry, looked up): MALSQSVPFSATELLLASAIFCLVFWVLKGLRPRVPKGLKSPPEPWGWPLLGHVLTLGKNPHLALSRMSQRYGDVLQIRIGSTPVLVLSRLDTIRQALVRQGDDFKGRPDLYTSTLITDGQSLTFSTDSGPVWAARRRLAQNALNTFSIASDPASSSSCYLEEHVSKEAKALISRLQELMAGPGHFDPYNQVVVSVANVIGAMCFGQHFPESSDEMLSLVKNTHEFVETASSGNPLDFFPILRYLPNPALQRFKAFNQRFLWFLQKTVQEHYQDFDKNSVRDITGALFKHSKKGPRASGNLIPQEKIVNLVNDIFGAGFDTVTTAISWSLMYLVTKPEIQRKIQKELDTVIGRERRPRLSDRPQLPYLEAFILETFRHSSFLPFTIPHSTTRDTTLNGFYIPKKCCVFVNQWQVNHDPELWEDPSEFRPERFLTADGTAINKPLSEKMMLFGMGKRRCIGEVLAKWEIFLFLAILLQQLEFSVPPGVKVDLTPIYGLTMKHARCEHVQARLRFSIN
Sequence of Glucocorticoid receptor (Homo sapiens) (P04150 whole entry, looked up): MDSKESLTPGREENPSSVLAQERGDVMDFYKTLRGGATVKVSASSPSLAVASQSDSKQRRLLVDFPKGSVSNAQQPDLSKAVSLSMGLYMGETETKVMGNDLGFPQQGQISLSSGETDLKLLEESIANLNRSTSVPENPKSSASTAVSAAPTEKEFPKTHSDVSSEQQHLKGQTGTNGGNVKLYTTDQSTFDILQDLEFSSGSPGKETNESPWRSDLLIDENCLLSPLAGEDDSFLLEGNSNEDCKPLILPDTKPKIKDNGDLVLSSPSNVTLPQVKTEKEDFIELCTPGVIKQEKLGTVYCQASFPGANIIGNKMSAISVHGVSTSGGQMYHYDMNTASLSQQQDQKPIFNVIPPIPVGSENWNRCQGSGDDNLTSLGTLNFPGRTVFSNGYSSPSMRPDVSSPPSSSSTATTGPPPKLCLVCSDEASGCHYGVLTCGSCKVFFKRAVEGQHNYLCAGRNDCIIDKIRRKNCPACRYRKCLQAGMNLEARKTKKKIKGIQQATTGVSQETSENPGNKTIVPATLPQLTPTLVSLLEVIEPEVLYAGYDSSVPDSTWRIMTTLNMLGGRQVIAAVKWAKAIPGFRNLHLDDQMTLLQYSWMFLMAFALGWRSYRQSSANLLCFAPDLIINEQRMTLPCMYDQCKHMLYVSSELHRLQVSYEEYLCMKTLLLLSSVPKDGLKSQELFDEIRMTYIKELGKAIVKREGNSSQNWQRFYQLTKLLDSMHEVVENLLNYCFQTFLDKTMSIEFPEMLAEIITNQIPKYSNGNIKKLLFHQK
Sequence of Lysosomal acid glucosylceramidase (Homo sapiens) (P04062 whole entry, looked up): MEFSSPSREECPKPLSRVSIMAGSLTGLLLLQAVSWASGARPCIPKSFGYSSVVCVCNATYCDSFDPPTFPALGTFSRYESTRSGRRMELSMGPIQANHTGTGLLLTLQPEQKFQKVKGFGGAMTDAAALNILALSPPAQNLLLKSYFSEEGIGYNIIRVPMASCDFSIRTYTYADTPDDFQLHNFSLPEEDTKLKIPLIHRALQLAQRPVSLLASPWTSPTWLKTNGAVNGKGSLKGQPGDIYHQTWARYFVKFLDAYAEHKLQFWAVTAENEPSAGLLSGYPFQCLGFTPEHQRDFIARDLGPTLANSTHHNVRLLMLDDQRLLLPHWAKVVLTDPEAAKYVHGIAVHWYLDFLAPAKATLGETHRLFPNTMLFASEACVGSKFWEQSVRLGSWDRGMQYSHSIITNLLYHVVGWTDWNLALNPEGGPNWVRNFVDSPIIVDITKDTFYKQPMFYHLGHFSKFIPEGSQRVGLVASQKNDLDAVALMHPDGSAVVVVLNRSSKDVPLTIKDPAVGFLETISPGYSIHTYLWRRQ
Sequence of Cytochrome P450 3A4 (Homo sapiens) (P08684 whole entry, looked up): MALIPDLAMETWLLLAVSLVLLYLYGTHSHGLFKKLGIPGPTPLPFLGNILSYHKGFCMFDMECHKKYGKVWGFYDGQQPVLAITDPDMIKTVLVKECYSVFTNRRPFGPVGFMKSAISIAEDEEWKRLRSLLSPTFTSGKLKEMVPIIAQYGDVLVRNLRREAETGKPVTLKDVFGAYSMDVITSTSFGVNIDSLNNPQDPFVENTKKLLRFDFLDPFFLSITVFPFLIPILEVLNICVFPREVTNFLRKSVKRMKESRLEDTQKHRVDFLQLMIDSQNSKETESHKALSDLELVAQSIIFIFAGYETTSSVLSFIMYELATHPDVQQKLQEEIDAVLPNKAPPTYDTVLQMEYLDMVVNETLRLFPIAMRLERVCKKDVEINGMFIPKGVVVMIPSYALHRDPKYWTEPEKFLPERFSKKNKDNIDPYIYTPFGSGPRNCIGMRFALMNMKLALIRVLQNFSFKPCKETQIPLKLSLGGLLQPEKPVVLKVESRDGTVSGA
Sequence of Cytochrome P450 2C19 (Homo sapiens) (P33261 whole entry, looked up): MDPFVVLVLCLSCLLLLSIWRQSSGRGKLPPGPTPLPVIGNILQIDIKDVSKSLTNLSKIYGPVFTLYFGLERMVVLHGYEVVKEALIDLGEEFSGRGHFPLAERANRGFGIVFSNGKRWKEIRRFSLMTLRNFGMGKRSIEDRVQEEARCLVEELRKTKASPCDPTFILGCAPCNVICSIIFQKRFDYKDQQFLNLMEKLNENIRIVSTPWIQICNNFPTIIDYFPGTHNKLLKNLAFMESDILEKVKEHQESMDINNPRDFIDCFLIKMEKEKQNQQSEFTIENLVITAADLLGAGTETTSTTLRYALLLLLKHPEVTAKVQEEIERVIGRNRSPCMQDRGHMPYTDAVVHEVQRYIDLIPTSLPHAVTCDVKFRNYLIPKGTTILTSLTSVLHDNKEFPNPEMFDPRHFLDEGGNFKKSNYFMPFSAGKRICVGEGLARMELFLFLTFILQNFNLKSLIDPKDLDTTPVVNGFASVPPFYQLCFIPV
Sequence of Ubiquitin carboxyl-terminal hydrolase 1 (Homo sapiens) (O94782 whole entry, looked up): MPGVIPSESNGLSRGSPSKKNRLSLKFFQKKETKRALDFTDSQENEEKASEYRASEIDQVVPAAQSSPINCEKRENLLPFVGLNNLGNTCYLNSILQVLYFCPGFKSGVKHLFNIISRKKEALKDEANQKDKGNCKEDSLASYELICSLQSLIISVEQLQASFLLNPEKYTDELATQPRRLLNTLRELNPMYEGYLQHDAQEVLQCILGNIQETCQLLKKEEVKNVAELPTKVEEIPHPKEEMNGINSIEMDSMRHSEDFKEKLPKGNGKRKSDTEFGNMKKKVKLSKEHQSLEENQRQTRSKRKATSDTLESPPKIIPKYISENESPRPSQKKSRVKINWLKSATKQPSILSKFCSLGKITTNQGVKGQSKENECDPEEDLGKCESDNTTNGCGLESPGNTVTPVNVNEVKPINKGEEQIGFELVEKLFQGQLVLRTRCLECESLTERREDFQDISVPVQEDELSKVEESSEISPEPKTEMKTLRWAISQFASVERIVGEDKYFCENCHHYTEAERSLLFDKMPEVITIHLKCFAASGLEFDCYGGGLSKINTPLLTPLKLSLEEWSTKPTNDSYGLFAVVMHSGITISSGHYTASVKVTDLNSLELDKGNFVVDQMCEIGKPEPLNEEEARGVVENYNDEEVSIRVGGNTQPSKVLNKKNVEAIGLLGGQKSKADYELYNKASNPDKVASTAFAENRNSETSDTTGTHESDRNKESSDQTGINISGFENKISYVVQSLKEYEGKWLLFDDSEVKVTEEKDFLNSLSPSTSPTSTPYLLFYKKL

For `COc1ccc2[nH]cc(CCNc3ncncc3-c3ccccc3CN(C)C)c2c1`, the Potency in assay [1] is > 11.4 µM (inactive); in assay [3] it was 20 µM (active); in assay [6], > 46 µM (inactive); in assay [7] it was > 46 µM (inactive); in [10] it was 0.631 µM (active). Also, the activity change, negative = inhibition in [2] was -7.44% (inactive); in assay [4], -7.95% (inactive); in assay [14] it was 2.99% (inactive). For the same compound, in assay [5], the activity, negative = inhibition is 0.332% (inactive). Also, the Potency entry in assay [8], in assay [9], in assay [11], in [12] and in assay [15] was “inactive” throughout. In addition, the result in [13] was inactive. The max response in assay [14] (setting [17]) is -0.105%; in assay [14] (setting [18]) it was 4.99%.
Regarding `CC1=CC(=O)CC(C)(C)C1(O)/C=C/C(C)=C\C(=O)O` (centres undefined), the Potency result in [8], in [10] and in [12] was “inactive” in each case. Also, the compound was called inactive in assay [13]. Besides, the activity change, negative = inhibition in assay [14] is 8.24% (inactive) and 1.12% (inactive). The max response was 12.7% and 14.4% in [14] (setting [17]); 25.4% and 14.8% in [14] (setting [18]).
For the compound `COc1ccc(C(=O)N2CCC3(CCN(C(=O)Nc4cccc(F)c4)CC3)CC2)cc1`, the Potency in assay [1] is > 11.4 µM (inactive); in [7], > 46 µM (inactive). Also, the values for the activity change, negative = inhibition in assay [2], in assay [4] and in assay [14] were -28.3% (inactive), 7.36% (inactive) and 6.16% (inactive), respectively. Moreover, the Potency result in assay [3], in [8] and in [9] was “inactive” each time. For the same compound, in assay [5], the activity, negative = inhibition is -5.59% (inactive). Besides, the max response turned out to be 13.8% in assay [14] (setting [17]) and 22% in [14] (setting [18]).
For `Cc1cccc(CNc2ncncc2-c2ccccc2C(F)(F)F)c1`, the Potency in assay [1] was > 11.4 µM (inactive); in assay [3], 12.6 µM (active); in [6] it was > 46 µM (inactive); in assay [7], > 46 µM (inactive); in assay [10] it was 0.0794 µM (active). For the same compound, the figures for the activity change, negative = inhibition in assay [2], in [4] and in assay [14] were -9.35% (inactive), -6.75% (inactive) and 4.45% (inactive), respectively. The activity, negative = inhibition in assay [5] was -0.642% (inactive). In addition, the Potency result in assay [8], in assay [11] and in [12] was “inactive” in each case. For the same compound, in assay [13], the compound was called inactive. Also, the max response is -2.27% in assay [14] (setting [17]) and 3.62% in assay [14] (setting [18]).
Regarding `COc1ccccc1-c1cncnc1NCc1cccc(C)c1`, the Potency was > 11.4 µM (inactive) in assay [1]; 5.01 µM (active) in [3]; > 46 µM (inactive) in assay [6]; > 46 µM (inactive) in assay [7]; 0.398 µM (active) in [16]. Besides, the activity change, negative = inhibition in assay [2] was -3.97% (inactive); in assay [4], -21.2% (inactive); in assay [14] it was 10.8% (inactive). Also, the activity, negative = inhibition in assay [5] is -6.93% (inactive). The Potency result in assay [8], in assay [11] and in assay [12] was “inactive” in each case. Further, the max response stood at 7.88% in [14] (setting [17]) and 19.2% in [14] (setting [18]).
Take `CS(=O)(=O)N1CCC[C@@]2(CCN(c3ccncc3)C2)C1`: the results for the Potency in assay [1], in assay [7] and in assay [10] were > 11.4 µM (inactive), > 46 µM (inactive) and 7.94 µM (active), respectively. Besides, the activity change, negative = inhibition is -3.38% (inactive) in [2], -25.4% (inactive) in assay [4] and -0.375% (inactive) in [14]. Also, the Potency entry in assay [3], in assay [8], in assay [9] and in [11] was “inactive” each time. The activity, negative = inhibition in [5] was 1.56% (inactive). Also, the results for the max response in assay [14] (setting [17]) and in assay [14] (setting [18]) were -15.6% and -16.3%, respectively.
In the case of `N#CCCn1c(=O)cnc2cnc(N3CCNCC3)nc21`, the Potency is > 11.4 µM (inactive) in assay [1], 12.6 µM (active) in assay [3], > 9.22 µM (inactive) in assay [6] and > 46 µM (inactive) in assay [7]. The activity change, negative = inhibition in assay [2] is -10.6% (inactive); in assay [4], 3.67% (inactive); in assay [14], 4.17% (inactive). In [5], the activity, negative = inhibition is -12.7% (inactive). The Potency entry in [8] and in [9] was “inactive” in each case. In addition, the max response turned out to be 14.3% in assay [14] (setting [17]) and 19.4% in assay [14] (setting [18]).

The values are drawn from PubChem BioAssay (NCATS).
